TRHR agonist: qHTS for Small Molecule Agonists and Allosteric Enhancers of Human TRH Receptor: Primary Screen for Agonists | Thyrotropin-releasing hormone receptor (Homo sapiens), P34981 | TRHR cells, calcium flux fluo-8, FDSS agonist mode | activation, % at 2 µM | 0.18% of 360,000 active | AID 493084, 2011; further: 0% is about no effect
Target sequence (P34981 whole entry, looked up): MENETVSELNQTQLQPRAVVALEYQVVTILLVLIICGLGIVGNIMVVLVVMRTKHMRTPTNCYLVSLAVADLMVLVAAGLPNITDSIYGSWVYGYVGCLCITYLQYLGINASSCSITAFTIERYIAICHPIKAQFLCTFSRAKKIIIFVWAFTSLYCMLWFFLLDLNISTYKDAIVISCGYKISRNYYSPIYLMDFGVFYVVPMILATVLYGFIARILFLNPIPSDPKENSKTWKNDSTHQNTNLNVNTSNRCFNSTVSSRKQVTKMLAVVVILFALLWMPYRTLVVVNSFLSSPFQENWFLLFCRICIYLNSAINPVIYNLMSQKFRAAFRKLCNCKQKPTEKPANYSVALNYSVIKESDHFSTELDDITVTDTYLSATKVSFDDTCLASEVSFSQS
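Fluo-8-loaded TRHR cells; 10 s baseline, compound added, kinetic Ca2+ fluorescence read 1/s, agonist mode.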
D1 potentiator: Potentiators of Human D1 Dopamine Receptor: qHTS; AID 504651, 2011; HEK293 TREx D1 cells, calcium flux, dopamine EC20 potentiation; potentiation, % at 10 µM; 0.036% of 360,000 active; D(1A) dopamine receptor (Homo sapiens), P21728; in the data active means potentiation above about 30%; further: 0% is about no effect
D1 antagonist: Antagonist of Human D 1 Dopamine Receptor: qHTS. D(1A) dopamine receptor (Homo sapiens), P21728. HEK293 TREx D1 cells, calcium flux, dopamine EC80; hits give low values. activity change, negative = inhibition, % at 10 µM. 3.2% of 360,000 active. AID 504652, 2011; in the data active means activity change below about -30%; further: on the % scale 0 is the no-effect control and ±100 the full control effect
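HEK293 T-REx cells expressing inducible, force-coupled D1 receptor; no-wash Ca dye, 30–90 min RT. Cmpd → 180 s read at 1 Hz → EC80 DA → 180 s read.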
D1 agonist: Allosteric Agonists of the Human D1 Dopamine Receptor: qHTS; D(1A) dopamine receptor (Homo sapiens), P21728; HEK293 T-REx D1 cells, calcium flux, agonist mode; activation, % at 2 µM; 1% of 360,000 active; further: 0% is about no effect
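Tetracycline-induced HEK293 TREx D1 cells, force-coupled to calcium signalling, were dye-loaded with a no-wash calcium kit. Compound was pin-added after a 10 s baseline. Fluorescence was read kinetically at 1 cycle/s for 180 s, with calcium rises flagged as agonism.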
TRHR PAM: qHTS for Small Molecule Agonists and Allosteric Enhancers of Human TRH Receptor: Primary Screen for Enhancers; 0.66% of 360,000 active; Thyrotropin-releasing hormone receptor (Homo sapiens), P34981; AID 493056, 2011; enhancement, % at 2 µM; TRHR cells, fluo-8 calcium fluorescence, EC20 TRH enhancement; in the data active means enhancement above about 30%; further: 0% is about no effect
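TRHR-expressing cells loaded with fluo-8 calcium dye were read kinetically (ex 480/em 530) during compound addition, then stimulated with an EC20 of TRH (10 nM final). Enhancement of the Gq-mediated intracellular calcium response was scored.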
* marks the source's active call; other numbers are inactive results; . = not tested or not shown; ! = not confirmed by another sample. Compounds with a hit are over-represented: about 4.6% of the library has one in this group of screens. Unless noted, no stated cut-off is given here; in the data, active means activation above about 30%; inactive means the rest.

SMILES | TRHR agonist | D1 potentiator | D1 antagonist | D1 agonist | TRHR PAM
C[C@H](NC(=O)c1nc[nH]c1C(=O)N[C@@H](C)c1ccccc1)c1ccccc1 | -0.4 | 5.4 | 7.9 | -0.7 | 1.7
O=[N+]([O-])c1ccc(N/N=C2\CC3CC=CC23)cc1 (stereo unspecified) | -0.1 | -0.7 | -31.2* | 14.0 | -8.2
COc1cccc(NC(=O)CNS(=O)(=O)c2ccc(Cl)cc2)c1 | 0.3 | -7.2 | -3.0 | 9.2 | -7.2
O=C(Nc1ccc(C(F)(F)F)cc1)c1ccccc1 | 0.0 | -11.6 | -48.9* | 1.0 | -3.7
CCN1CCN(c2nc3c(c(=O)[nH]c(=O)n3C)n2Cc2ccccc2)CC1 | 0.2 | -0.1 | -3.1 | 4.6 | -1.7
O=C(CCC1CCCN(C(=O)c2cc(C3CC3)[nH]n2)C1)N1CCN(c2ccccn2)CC1 (stereo unspecified) | -1.7 | 0.1 | -31.6* | 2.9 | -0.9
COc1cc(C(=O)NNC(=S)NC(=O)c2ccc(F)cc2)cc(OC)c1OC | -0.2 | -2.9 | -4.3 | 44.3* | 8.5
O=C1CN(C(=O)N[C@@H](Cc2ccccc2)C(=O)N[C@H](C(=O)O)c2ccccc2)c2ccccc2N1 | -0.2 | -4.8 | 17.0 | 4.8 | 8.2
Cn1nnnc1Sc1ncnc2scc(-c3ccccc3C#N)c12 | -0.5 | 6.3 | -10.9 | -0.8 | 6.7
Cc1cc(C)c(NC(=O)CSc2nc(=O)n(Cc3cccnc3)c3c2CCC3)c(C)c1 | -0.9 | 2.6 | . | 4.0 | 1.6
COC(=O)c1ccccc1NC(=O)Cn1cnc2c(cnn2-c2ccccc2)c1=O | -0.4 | 6.3 | -2.5 | 1.1 | -6.8
O=C(Nc1ccc([N+](=O)[O-])cc1)Nc1nc(-c2ccc(Cl)s2)cs1 | -0.2 | -6.9 | -47.5* | 29.2 | 5.3
COc1cc(CNn2cnnc2)ccc1OCC(=O)NC(C)(C)C | 0.4 | -3.5 | -79.1* | 1.6 | 5.1
COc1ccc(NC(=O)CCSc2ccc(C)cc2)cc1 | -0.3 | -2.1 | 0.9 | 1.8 | 8.3
CCN(CC)S(=O)(=O)c1ccc(O)c(C(=O)OCC(=O)NC2CCCC2)c1 | 0.2 | -8.9 | -65.9* | -0.5 | -10.4
COC(=O)c1ccc(/C=N/NC(=O)C(=O)NCC2CCCO2)cc1 (stereo unspecified) | 0.8 | 3.2 | 19.1 | -0.6 | 5.2
CCn1c(-c2ccccc2)c[nH]c1=S | 0.1 | -2.6 | -11.3 | 3.6 | -7.6
COC(=O)c1ccc(NC(=O)C2CCN(S(C)(=O)=O)CC2)cc1 | 0.3 | -3.4 | -6.8 | -0.3 | 1.0
Cc1ccc(C(=O)NCCc2nnc3ccc(SCC(=O)NCc4ccc(F)cc4)nn23)cc1 | -0.4 | -1.3 | 14.6 | 2.3 | -2.1
COCc1cc(C)nc(SCC(=O)Nc2ccc3c(c2)OCCO3)c1C#N | -1.5 | -5.3 | -30.7* | 6.6 | -5.5
CC(C)(C)OC(=O)NCc1nnc(C(C(=O)OCc2ccccc2)c2ccccc2)s1 (stereo unspecified) | -0.6 | -6.5 | -18.2 | 1.2 | 0.8
O=C1C=C(c2ccccc2)C(=O)N1Nc1ccccc1 | 3.8 | -7.9 | -9.8 | 4.1 | 32.7*
O=C(NC1CC(=O)N(c2ccc(F)cc2)C1)c1ccc(S(=O)(=O)N2CCOCC2)cc1 (stereo unspecified) | 1.2 | -0.9 | . | 2.2 | 0.9
Cc1ccccc1CN1C(=O)C(O)(c2c[nH]c3ccccc23)c2cc(Cl)ccc21 (stereo unspecified) | 0.9 | -4.0 | -1.2 | 0.5 | -2.0
CCN(CC(=O)NCc1ccc(F)cc1)C(=O)/C=C/c1cccs1 | -1.1 | 0.3 | 4.6 | -0.4 | 38.5*
SMILES | TRHR agonist | D1 potentiator | D1 antagonist | D1 agonist | TRHR PAM
CCOc1cc(C(=O)NC2CC(C)(C)NC(C)(C)C2)cc(OCC)c1OCC | -0.3 | 1.0 | 5.3 | 9.1 | -5.9
CC1CCN(CCCOc2ccc(OCc3ccccc3)cc2)CC1 | 1.8 | -9.8 | -39.7* | 75.6* | -1.4
CCCN1CCN(CCCNC(=O)c2cc3c(s2)-c2ccccc2OC3)CC1 | 0.2 | -11.2 | -12.1 | 4.8 | 37.1*!
COc1ccc(/C=N\NC(=O)CC(=O)Nc2cccc(Cl)c2)cc1OC | 0.4 | -0.2 | -51.3* | -1.0 | 1.4
Cc1cc2oc3c(c(=O)c2cc1C)C1(C(=O)N(C)c2ccccc21)N(CCO)C3=O (stereo unspecified) | -0.2 | 0.7 | 6.7 | -0.4 | 1.3
O=C(NNC(=O)c1ccc(NC(=O)c2ccccc2)cc1)c1ccccc1 | -1.0 | -5.0 | 8.1 | 59.2* | 3.1
CCOc1ccc(S(=O)(=O)N2CCCCC2)c(C)c1C | -0.4 | 3.0 | 7.2 | 4.2 | -3.2
COc1ccc(N(C(C)C(=O)NCCSCc2cccc(Cl)c2)S(C)(=O)=O)cc1 (stereo unspecified) | -0.5 | -9.7 | -7.2 | 2.7 | 3.8
O=c1[nH]c(-[n+]2ccccc2)c(/C=N/NC([S-])=Nc2ccccc2)s1 | 56.5* | -0.9 | -3.5 | 173.8* | 3.3
CC(=O)c1ccc(S(=O)(=O)Nc2ccc(-c3cn4c(C)csc4n3)cc2)cc1 | -0.3 | -1.4 | 6.5 | -1.2 | -0.9
S=C(NCc1ccc2c(c1)OCO2)Nc1ccc2nsnc2c1 | 1.6 | -6.9 | -33.1* | 34.1* | -1.5
Cc1ccc(S(=O)(=O)N2CCOCC2)cc1C(=O)NC(=S)N1CC(C)OC(C)C1 (stereo unspecified) | -0.6 | 0.2 | -35.1* | 0.0 | -1.0
COC(=O)c1nc(NC2=NCCCCC2)n[nH]1 | 0.4 | -2.5 | -36.4* | 0.7 | -4.8
CC1(C)O[C@@H]2[C@H](O1)[C@@H](COS(=O)(=O)O)O[C@H]2n1cnc2c(N)ncnc21 | -0.1 | -4.1 | -30.9* | 3.0 | 1.9
CN1CCN(/N=C/c2ccc(Br)cc2)CC1 | 0.5 | -7.8 | -33.3* | 13.2 | -4.7
O=c1[nH]c(CN2CCN(c3ccc(O)cc3)CC2)nc2scc(-c3ccc(Cl)cc3)c12 | -1.3 | -8.8 | -33.0* | 0.7 | -2.9
COc1ccc(Nc2nc(N)c3ccccc3n2)c(OC)c1 | -1.0 | -6.8 | -37.4* | 1.1 | 1.2
Cc1ccc(C(NC(=O)N2CCOCC2)C(Cl)Cl)cc1F (stereo unspecified) | -0.6 | 0.4 | -8.0 | 0.8 | 1.3
CN1C(=O)/C(=C\c2ccc(N(C)C)cc2)OC1=S | 203.5* | -6.2 | -66.3* | 523.1* | 7.6
CCOC(=O)Cn1c(=O)oc2cc(S(=O)(=O)NCCc3ccc(C)cc3)ccc21 | 0.6 | -3.1 | 0.1 | 1.3 | -3.2
CCCCN(Cc1cccs1)S(=O)(=O)c1cc(-c2cc(C)no2)ccc1C | 2.2 | -2.4 | -1.5 | 24.0 | 4.5

High-throughput results deposited in PubChem by National Center for Advancing Translational Sciences (NCATS).
